Laboratory results reported in paper PMC7819943, “Rice protein-binding microarrays: a tool to detect cis-acting elements near promoter regions in rice”.
In all, about 35,000 sequences were measured (“fluorescence intensity (a.u.)”: median about 10,000, highest 2% from about 52,000 on). For the sample, the highest values were picked, then their nearest neighbours and some sequences at random.

Target: T1, OsWOX13 (Oryza sativa, UniProt Q5QMM3 1-267)
T1 sequence: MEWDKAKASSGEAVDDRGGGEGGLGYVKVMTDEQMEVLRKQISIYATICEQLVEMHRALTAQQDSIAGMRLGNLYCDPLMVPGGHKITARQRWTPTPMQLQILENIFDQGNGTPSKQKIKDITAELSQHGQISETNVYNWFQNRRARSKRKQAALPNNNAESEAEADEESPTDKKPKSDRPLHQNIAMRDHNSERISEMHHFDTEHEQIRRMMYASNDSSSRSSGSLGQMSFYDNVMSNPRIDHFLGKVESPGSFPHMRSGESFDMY
Assay: protein-binding microarray (RPBM); PBS, 2% BSA, 51.3 ng/ul salmon testes DNA, 50 uM zinc acetate, 200 nM TF, 25 C, 1 h; high values mean tight binding
Conditions: protein: recombinant; tags: N-terminal polyhistidine and DsRed monomer fusion (pET32a); label: CyDye5-dUTP incorporated in the synthesized complementary strand; 3' TTTTT single-stranded linker to array surface; dsDNA, one strand shown
Outline: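 In PBS with 2% BSA, salmon testes DNA and 50 µM zinc acetate, 200 nM protein was incubated on a custom Agilent array at 25 °C for 1 h and then washed off. The array had been made double-stranded by primer extension with Cy5-dUTP and blocked with 2% BSA. The proteins were transcription factors fused N-terminally to polyhistidine and DsRed, expressed in E. coli BL21-CodonPlus and purified on Ni–NTA. The binding signal is per-feature fluorescence intensity (arbitrary units) from an Axon 4000B scanner.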

Row | Sequence | binding signal
1 | TTTGATTGAGATTGATAATAACCTGCTGTAACTTAGCGAACGGAGTCACCTAGTGCAG | 61100 fluorescence intensity (a.u.)
2 | AACTTGAAACAATTTGATTTTGACTAAAGTCAAAACGTCTCGGAGTCACCTAGTGCAG | 4710 fluorescence intensity (a.u.)
3 | CCAAAATAAACAACCAAAATTTCGCCGTGTAACTAACTCTCGGAGTCACCTAGTGCAG | 3300 fluorescence intensity (a.u.)
4 | ATTGATGATTTAATGAAACTAATTTGATATTGTAGATGTTCGGAGTCACCTAGTGCAG | 48300 fluorescence intensity (a.u.)
5 | AAACCCTTAATTGCTCATGATTTTGCCATTATAATATAGGCGGAGTCACCTAGTGCAG | 44600 fluorescence intensity (a.u.)
6 | TAAATTGACAAATTCAACCTAGGCCTGGACTTATTTGGCGCGGAGTCACCTAGTGCAG | 57500 fluorescence intensity (a.u.)
7 | AAATCAATAATTAAATATAGTTTCATAATATATTTATCTTCGGAGTCACCTAGTGCAG | 22700 fluorescence intensity (a.u.)
8 | TACACGAGATTGGAGGCACTAGGCCTCAGTACATGGCACGCGGAGTCACCTAGTGCAG | 3870 fluorescence intensity (a.u.)
9 | TTTGCTAGATTGGAGCAAATCGCATATTCTTAACCCCACCCGGAGTCACCTAGTGCAG | 21600 fluorescence intensity (a.u.)
10 | TCCTAGGTGATCTGGGTGATTGTGAGTGAGTTTTGTTTCGCGGAGTCACCTAGTGCAG | 4180 fluorescence intensity (a.u.)
11 | TGATAAATTTGATGTTTATATGTTAAATTATAGTAGTTTGCGGAGTCACCTAGTGCAG | 17600 fluorescence intensity (a.u.)
12 | ACGTAATTATAATTATTTTATTGTGAGTTGTTTTATTACTCGGAGTCACCTAGTGCAG | 26500 fluorescence intensity (a.u.)
13 | AATGTGTTAGCGTTTAATTTGCGATTGGATTTGTTTCAGGCGGAGTCACCTAGTGCAG | 3560 fluorescence intensity (a.u.)
14 | AAATTTATGTAATTATTATTTATTTTATTGTGACTTGATTCGGAGTCACCTAGTGCAG | 8590 fluorescence intensity (a.u.)
15 | TTATGATTTTCATATAAATCAAATGGGACTTTAATTAATCCGGAGTCACCTAGTGCAG | 11500 fluorescence intensity (a.u.)
16 | AAATAACTGGTGGATATTTGTACGCTGCCCCTGAGGAACTCGGAGTCACCTAGTGCAG | 3900 fluorescence intensity (a.u.)
17 | TCGATTGACTGCATCTTTTCCTGAAAGTGAACATGCAGTGCGGAGTCACCTAGTGCAG | 32500 fluorescence intensity (a.u.)
18 | ACTGAACAAATTGAGCATGGTGTATATGTCACATTTTCTACGGAGTCACCTAGTGCAG | 6220 fluorescence intensity (a.u.)
19 | GTTTAATTAAAATCCACCAACAATGACAATTTAATAGGTGCGGAGTCACCTAGTGCAG | 32300 fluorescence intensity (a.u.)
20 | TAATCGTATTAATTGATCAACAGGCTAGGCCAGCCAAACACGGAGTCACCTAGTGCAG | 13200 fluorescence intensity (a.u.)
21 | CAACAGATTAATGACATGTCAACAGCTGCATGCTCTAGCTCGGAGTCACCTAGTGCAG | 14200 fluorescence intensity (a.u.)

Row | Sequence | binding signal
22 | CTATTGATTTCTGCTGCTACTTTTCTATACTGTATTTTGTCGGAGTCACCTAGTGCAG | 15500 fluorescence intensity (a.u.)
23 | CTAATTACGTCATGATTTGACAATGTGGTGTGGTGCTACACGGAGTCACCTAGTGCAG | 37500 fluorescence intensity (a.u.)
24 | CATCAATCATGATTGAAGATGATTCAAGGTTGAGAGGACCCGGAGTCACCTAGTGCAG | 53900 fluorescence intensity (a.u.)
25 | AGAGATCGATCGATTAATTAGCAACAAGCCAACGACAAGCCGGAGTCACCTAGTGCAG | 4950 fluorescence intensity (a.u.)
26 | TTGATTTGATTGGGTTGGTTCCAAATTATATTCTGTGATTCGGAGTCACCTAGTGCAG | 57600 fluorescence intensity (a.u.)
27 | TTGATGATGTAACGTACGGTTGATTAATAATAAATTAGGTCGGAGTCACCTAGTGCAG | 18400 fluorescence intensity (a.u.)
28 | ATGCCTGATTGGAAATCTACTATTACTATTCATGATACCGCGGAGTCACCTAGTGCAG | 58500 fluorescence intensity (a.u.)
29 | ATAGTTAACAAAATTTGACAGCAAACTAAATGTAACCATTCGGAGTCACCTAGTGCAG | 27800 fluorescence intensity (a.u.)
30 | CACATGTGATTGGGCCTCGAGCCTCAGCGTGCGTGCGCCCCGGAGTCACCTAGTGCAG | 20400 fluorescence intensity (a.u.)
31 | GGGGATTAATGGATTATAATGTGTCTTATAACTAAAAGGACGGAGTCACCTAGTGCAG | 15100 fluorescence intensity (a.u.)
32 | ACCATTGATGGTCCCAATTTAAAATATTTGGCCGAATCTTCGGAGTCACCTAGTGCAG | 3840 fluorescence intensity (a.u.)
33 | TCAATTAATTAATTAATTAACTACACTTTCACACGAGTCTCGGAGTCACCTAGTGCAG | 52700 fluorescence intensity (a.u.)
34 | CCCTTACTGATTGGACGGTCCCGCGCATAAGCATGCGCACCGGAGTCACCTAGTGCAG | 27800 fluorescence intensity (a.u.)
35 | AAAATCACTGGATTAATTGATTGCGTCGTACTATCATTGCCGGAGTCACCTAGTGCAG | 64600 fluorescence intensity (a.u.)
36 | ACCCAAAATTAACTCTAAACTTAAGTTTCAAAATCTAAATCGGAGTCACCTAGTGCAG | 7640 fluorescence intensity (a.u.)
37 | GATTTAAATTAGATGGAAGGTTGAGAATTAAGCTGATCCTCGGAGTCACCTAGTGCAG | 13600 fluorescence intensity (a.u.)
38 | GCCACTAAATTAATCCGGTGATTGATCATGTGTGGAAGCACGGAGTCACCTAGTGCAG | 54200 fluorescence intensity (a.u.)
39 | CTTAATTTGGCACTGCCCAAGAAAATTTTGACAAGTACTTCGGAGTCACCTAGTGCAG | 9440 fluorescence intensity (a.u.)
40 | TACTAATCATAGACTAATTAGGCTCAAAAGATTCGTCTCACGGAGTCACCTAGTGCAG | 31300 fluorescence intensity (a.u.)
41 | AAAGGGTTAATTTGTCAAATTTTCGGGCTTTAGTGAAAAGCGGAGTCACCTAGTGCAG | 12700 fluorescence intensity (a.u.)
42 | AGCTAATTTATGCATGCATGGATTCCGATGGAGGAGCTGTCGGAGTCACCTAGTGCAG | 19400 fluorescence intensity (a.u.)
